Screening data deposited in PubChem by several laboratories.
CHOP inh – blocks CHOP induction under ER stress | CHO-K1 CHOP-promoter luciferase, tunicamycin-induced, 15-18 h | inhibition, % at 10 µM | 220,000 tested, 3.8% active | AID 2732;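 active = compounds that reduced the stress-induced luciferase reporter signal by more than about 70% of percent inhibition, limit read from the data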;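 also: 0% = tunicamycin plus vehicle and 100% = wells without tunicamycin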
Arbovirus inh – blocks arbovirus infection; arbovirus infection cell-based antiviral screen; inhibition, % at 10 µM; 200,000 tested, 0.37% active; in the data active = inhibition above about 30%
L major viab – reduces viability of Leishmania major promastigotes; resazurin fluorescence viability; inhibition, % at 10 µM; 200,000 tested, 9% active; AID 1063; in the data active = inhibition above about 50%;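 also: promastigotes grown with compound for 44 hours at 28 °C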
WT yeast gro inh – growth inhibition of WT yeast, mitochondrial fusion screen. mitochondrial fusion phenotypic screen, WT strain. inhibition, % at 10 µM. 190,000 tested, 2.1% active. AID 1362; in the data active = inhibition above about 58%; tested in S. cerevisiae
CHOP confirm – confirmation of CHOP induction inhibitors | shares compounds with CHOP inh | CHO-CHOP promoter luciferase reporter, tunicamycin-induced, luminescence | inhibition, % at 10 µM | 2,100 tested, 45% active;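 active = mean of three repeat readings of reporter signal inhibition above a set limit, cut at about 70% in these data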;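 also: 0% = tunicamycin plus vehicle and 100% = wells lacking tunicamycin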
* = called active by the depositor; nt = not tested or not shown. Only some compounds are listed: those with a hit (about 12% of all), similar ones and a draw of the others.

SMILES | CHOP inh | Arbovirus inh | L major viab | WT yeast gro inh | CHOP confirm
Cc1[nH]n2c(=O)c3c(nc2c1-c1ccccc1)CCC3 | 13.6 | -21.4 | 22.3 | 5.5 | nt
CCCc1ccc(Oc2c(-c3ccc(O)c(C)c3O)n[nH]c2C)cc1 | 105.7* | -14.3 | 10.1 | 89.7* | 11.5
CCOc1cc(C=C(C(=O)OC)C(=O)OC)ccc1OCc1ccc([N+](=O)[O-])cc1 | 98.6* | -38.1 | 33.2 | -12.0 | -40.3
CCCOC(=O)c1ccc(Oc2cn[nH]c2-c2ccc(OCC)cc2O)cc1 | 107.0* | -28.9 | 36.2 | -11.5 | 123.7*
COc1ccc(Cc2nc(-c3ccccn3)no2)cc1 | -59.2 | 7.1 | -1.4 | -4.5 | nt
COc1ccc(OC)c(C2Nc3nc4ccccc4n3C(C)=C2C(=O)Nc2ccc(C)cc2C)c1 (centres undefined) | 43.3 | -19.2 | 4.4 | nt | nt
C=CCn1c(SCC(=O)NC(=O)NCc2ccco2)nc2sc(C)c(C)c2c1=O | 104.4* | 2.2 | 3.5 | -6.7 | 30.1
O=C1c2[nH]nc(-c3ccccc3O)c2C(c2cccc(Cl)c2)N1Cc1ccco1 (centres undefined) | 112.7* | -48.3 | 79.0* | 30.9 | 112.9*
CC1=C(C(=O)N(C)C)C(c2ccc(C)s2)NC(=S)N1 (centres undefined) | 10.6 | 4.5 | -5.0 | 6.2 | nt
CC(=O)Nc1ccc(-c2nnn(CC(=O)c3ccc(F)cc3)n2)cc1Cl | -12.8 | nt | nt | nt | nt
O=C(NNc1ccccc1[N+](=O)[O-])Nc1ccc(Cl)c(Cl)c1 | 101.3* | -22.4 | 78.0* | 77.6 | 71.2*
Cc1ccccc1OCc1nc(-c2ccccc2)no1 | 100.2* | -0.8 | -1.1 | 5.8 | -0.3
CCOC(=O)C1=C(C)OC(N)=C(C#N)C1c1ccc(C)s1 (centres undefined) | -17.9 | -1.9 | 4.3 | -6.3 | nt
Cc1cccc(N2CCN(C3=NC(=O)/C(=C\c4cn[nH]c4-c4ccccc4)S3)CC2)c1 | 102.0* | -6.8 | 5.8 | 7.7 | 57.3
O=C(CCCCCNc1nc(=S)[nH]c2ccccc12)NCc1ccccc1Cl | 33.9 | -13.8 | 31.7 | -12.2 | nt
Cn1c(CSc2nc3ccccc3s2)nnc1SCC(=O)NCc1cccnc1 | 6.5 | 3.5 | -2.9 | 10.9 | nt
COc1ccc(NS(=O)(=O)c2ccc3oc(SCc4ccc(F)cc4)nc3c2)cc1 | 96.3* | -19.8 | -3.8 | 57.5 | 57.8
Oc1ccc(Br)cc1-c1cc(-c2ccccc2F)[nH]n1 | 98.3* | 21.6 | 24.1 | 18.1 | 99.7*
O=C(On1c(-c2ccccc2)nc2ccccc2c1=O)c1ccco1 | 104.5* | 7.4 | -4.0 | 26.6 | 116.3*
Cc1ccccc1/C=N/n1c(-c2cc(-c3ccccc3)n[nH]2)n[nH]c1=S | 103.8* | nt | nt | nt | 57.1
Cc1c(C(=O)N/N=C/c2ccc(Cl)cc2)[nH]c2ccc(Cl)cc12 | 97.8* | -25.6 | -7.3 | 74.8 | 18.8
COc1ccc(Cc2n[nH]c(=S)n(N)c2=O)cc1 | 25.3 | -0.6 | -8.1 | 0.5 | nt
CN(NC(=O)c1ccccc1F)c1ccc([N+](=O)[O-])cn1 | -5.6 | nt | nt | nt | nt
Nc1[nH]n(-c2ccccc2)c(=O)c1N=Nc1ccccc1 | -5.4 | nt | nt | nt | nt
Nc1c(C(=O)Nc2ccccc2F)sc2nc(-c3cccnc3)ccc12 | 97.2* | nt | nt | nt | 77.1*
SMILES | CHOP inh | Arbovirus inh | L major viab | WT yeast gro inh | CHOP confirm
C[C@H](NC(=O)c1[nH]cnc1C(=O)Nc1ccc(Cl)cc1)C(=O)OC(C)(C)C | 104.5* | nt | nt | nt | 91.3*
Cc1nn(Cc2c(Cl)cccc2Cl)c(C)c1NC(=O)c1cc(C(C)C)on1 | nt | 6.0 | 19.7 | 16.6 | 95.5*
O=C(NCCN1C(=O)S/C(=C\c2ccc(F)cc2)C1=O)C1CCN(S(=O)(=O)c2cccs2)CC1 | 45.3 | -9.9 | 20.8 | -4.7 | nt
COc1cc(-c2nc3c(c(C)nn3-c3ccccc3)c3cc(OC)c(OC)cc23)ccc1O | 99.2* | -21.4 | -2.7 | -5.8 | 82.8*
CN(C)c1ccc(/C=N\NC(=O)c2cccc3cc[nH]c23)cc1 | -36.3 | nt | nt | nt | nt
CC1=NOC(=O)/C1=C/c1ccc(-c2ccc(Cl)cc2)o1 | 108.6* | -45.3 | 99.8* | 75.2* | 65.7
Cc1ccc(Cn2c(-c3nonc3N)nc3ccccc32)cc1 | 104.9* | -2.9 | 3.5 | -21.2 | 19.2
O=C(Nc1nc2ccc(SC(F)F)cc2s1)c1ccc(NS(=O)(=O)c2ccc(F)c(F)c2)cc1 | 105.8* | -9.4 | 68.7* | -2.4 | -4.6
CCOc1ccc(S(=O)(=O)NCCC2=CCCCC2)c2ccccc12 | 18.2 | -17.5 | 28.1 | 1.0 | nt
